Results reported in the supplement of paper PMC10933113.
± gives the uncertainty stated by the source.

System: THP-1
Experiment: CD86 surface expression induction over DMSO control (% over DMSO); higher = stronger dendritic cell activation
Settings: exposure time: 24 h
Procedure: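 hCLAT-like CD54 and CD86 surface expression on THP1 cells after 24 h exposure at a single concentration (highest non-cytotoxic concentration, or 100-200 µM if not cytotoxic). Flow cytometry (iQue) was run on 5,000 live cells.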

Q: For `CC(C)=CCOc1ccc(/C=C/C(=O)c2ccc(OCC=C(C)C)cc2OCC(=O)O)cc1` [Sofalcone] (100 µM), which “CD86 surface expression induction” value is on record?
A: -6.95 ± 7.2

Q: Which “CD86 surface expression induction” value does the source give for `CCCCCCCCCCCC(=O)NCCCN(C)C` [N-[3-(Dimethylamino)propyl]dodecanamide] (200 µM) here?
A: 43.4 ± 63

Q: For `CC(C)=CCC/C(C)=C\CO` [(2Z)-3,7-Dimethylocta-2,6-dien-1-ol] (200 µM), which “CD86 surface expression induction” value is on record?
A: 6.83 ± 19

Q: For `Nc1nnc(-c2ccc([N+](=O)[O-])o2)o1` [2-Amino-5-(5-nitro-2-furyl)-1,3,4-oxadiazole] (10 µM), which “CD86 surface expression induction” value is on record?
A: -2.6 ± 2.1

Q: Which “CD86 surface expression induction” value does the source give for `CC(C)=CCC1C(=O)N(c2ccccc2)N(c2ccccc2)C1=O` [Feprazone] (200 µM) here?
A: 71.8 ± 44
